# Assay results from PubChem BioAssay (NCI).
# The panel holds about 79,000 compounds, 15% with a hit somewhere; the sample as a whole holds those more often. Unmarked numbers belong to inactive results. The source made the active and inactive calls. Cut-off read from the data, not from the text of the source: active = growth inhibition above about 70%; inactive = the rest.
# Test: NCI Yeast Anticancer Drug Screen. Data for the wt1 strain (AID 149);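 note: 0% = growth of vehicle-treated wt1 cultures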
# Details: S. cerevisiae wt1 strain (SPY 50644) growth inhibition, stronger effect = higher value
# Method: Growth inhibition of yeast strains with defined genetic alterations is measured as a screen for potential anti-cancer activity. Selected strains with alterations in DNA damage repair or cell cycle control were exposed to compounds and growth inhibition was measured relative to vehicle treated controls. The strain used in this assay is wt1
SMILES,growth inhibition (at 1.2 µM) [%],growth inhibition (at 3.7 µM) [%],growth inhibition (at 11.0 µM) [%],growth inhibition (at 33.0 µM),growth inhibition (at 100.0 µM)
O=[N+]([O-])c1ccc(N2CCC(CCCC3CCN(c4ccc([N+](=O)[O-])cc4[N+](=O)[O-])CC3)CC2)c([N+](=O)[O-])c1,-6,-1,5,11%,11%
Cn1cc(NC(=O)c2cc(NC(=O)CN=C(N)N)cn2C)cc1C(=O)NCCC(=N)N,17,26,24,85% (active),96% (active)
CCN(CCCl)c1cc(CN(C)C)cc(NC(=O)c2ccc(C(=O)Nc3cc(CN(C)C)cc(N(CC)CCCl)c3)cc2)c1,9,20,9,8%,40%
[N-]=[N+]=C1C(Cl)=C(Cl)C(Cl)=C1Cl,-3,-2,44,97% (active),99% (active)
CSC(=Nc1ccccc1)N(c1ccccc1)c1nc(=[N+](C)C)ss1,-2,7,54,93% (active),98% (active)
S=C1NC2(CCCCC2)NC12CCCCC2,-2,-3,3,8%,13%
O=[N+]([O-])c1ccc(C=Cc2ccccc2)cc1.[C-]#[O+].[C-]#[O+].[C-]#[O+].[Cr],-2,-1,1,65%,79% (active)
CC1CCC2(NC1)OC1CC3C4CCC5CC(OC6OC(CO)C(OC7OC(CO)C(O)C(OC8OCC(O)C(O)C8O)C7OC7OC(CO)C(O)C(O)C7O)C(O)C6O)CCC5(C)C4CCC3(C)C1C2C (stereo not given),-6,-15,-18,-17%,40%
